Source: PubChem BioAssay (NCI)
About 83,000 compounds went through this panel and 20% of them were active in at least one assay; those are over-represented in the sample as a whole.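 Growth was measured after 48 h exposure to one concentration of compound in 96-well plates. Values under 10 count as active.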 Unmarked numbers belong to inactive results. Activity calls are given as the source filed them.

Legend:
Assay in all cases: NCI-60 one-dose screen, 48 h (100 = growth as untreated, 0 = no growth, -100 = all killed)
Conditions in all cases: 10 µM unless noted
DU-145 prostate = test system: DU-145 prostate
K-562 leukemia = test system: K-562 leukemia
MALME-3M melanoma = test system: MALME-3M melanoma
MDA-MB-231 breast = test system: MDA-MB-231 breast
RXF 393 renal = test system: RXF 393 renal
SF-268 CNS = test system: SF-268 CNS
SF-295 CNS = test system: SF-295 CNS
SF-539 CNS = test system: SF-539 CNS
UACC-257 melanoma = test system: UACC-257 melanoma
M14 melanoma = test system: M14 melanoma
HCT-15 colon = test system: HCT-15 colon
HT29 colon = test system: HT29 colon
SNB-75 CNS = test system: SNB-75 CNS
SNB-19 CNS = test system: SNB-19 CNS
U251 CNS = test system: U251 CNS
PC-3 prostate = test system: PC-3 prostate
SK-MEL-5 melanoma = test system: SK-MEL-5 melanoma
UACC-62 melanoma = test system: UACC-62 melanoma
LOX IMVI melanoma = test system: LOX IMVI melanoma

| SMILES | growth (DU-145 prostate) | growth (K-562 leukemia) | growth (MALME-3M melanoma) | growth (MDA-MB-231 breast) | growth (RXF 393 renal) | growth (SF-268 CNS) | growth (SF-295 CNS) | growth (SF-539 CNS) | growth (UACC-257 melanoma) | growth (M14 melanoma) | growth (HCT-15 colon) | growth (HT29 colon) | growth (SNB-75 CNS) | growth (SNB-19 CNS) | growth (U251 CNS) | growth (PC-3 prostate) | growth (SK-MEL-5 melanoma) | growth (UACC-62 melanoma) | growth (LOX IMVI melanoma) |
| --- | --- | --- | --- | --- | --- | --- | --- | --- | --- | --- | --- | --- | --- | --- | --- | --- | --- | --- | --- |
| CCCCN(CC)CC(CC)Nc1cc(OC)cc2cccnc12 (configuration not stated) | 110% | 114% | 110% | 115% | 122% | 104% | 109% | 102% | 92.9% | 109% | 97.2% | 103% | 100% | 110% | 101% | 96.5% | 99.9% | 106% | 114% |
| Cc1cccc(C[C@H](NC(=O)Nc2ccc(Cl)cc2F)C(=O)N[C@@H]2C(=O)N3C[C@H](O)C[C@H]3C(=O)N3CCCC[C@H]3C(=O)N[C@@H](C)C(=O)N3C[C@H](C)C[C@H]3C(=O)O[C@H]2C)c1 | 15.1% | 12.5% | 7.7% (active) | -32.6% (active) | -18.1% (active) | 11.6% | -21.3% (active) | 7.42% (active) | 14.9% | 3.02% (active) | 27.9% | -10.5% (active) | 4.64% (active) | 16.2% | 16.4% | 7.99% (active) | -70.4% (active) | -26.1% (active) | 9.07% (active) |
| O=C(N=c1n(-c2ccccc2)nc2n1CCN2C1=NCCN1C(=O)c1ccc(Cl)cc1)c1ccc(Cl)cc1 | 92.2% | 47.1% | 91.2% | 82.4% | 48.6% | 72.9% | 86.2% | 80.2% | 103% | 62.5% | 57% | 59.7% | 68.8% | 85.8% | 72.8% | 47.5% | 70.9% | 73.6% | 86.6% |
| Cc1cc(C)c(O)c(CNCCCNCc2cc(C)cc(C)c2O)c1 | 87.8% | 15.3% | -65.9% (active) | 35.8% | 47.9% | 74.7% | 30.3% | -11.8% (active) | 4.87% (active) | -65.8% (active) | 34.9% | 70.9% | 59.6% | 68.9% | 51.3% | 64.8% | 61.9% | 12.6% | 39.8% |
| O=C(N/N=C1\c2ccccc2-c2cccc(C(=O)O)c21)c1ccc(O)cc1 | 101% | 105% | 88.2% | 92.2% | 97.6% | 96.6% | 102% | 97.7% | 99.5% | 98% | 107% | 98.3% | 74% | 96.3% | 101% | 92.1% | 99.1% | 93.8% | 98.9% |
| COc1cc(NCc2ccccc2O)c2ncccc2c1 | 112% | 97.3% | 92.9% | 91.3% | 100% | 110% | 129% | 86% | 109% | 94.4% | 77.8% | 102% | 64.5% | 92.8% | 98.9% | 83.6% | 101% | 95% | 83.9% |
| CCN(CC)CCCOc1ccc2c(c1)O/C(=C\c1cccc(OC)c1)C2=O | 86.8% | 21.5% | 90.5% | 87.1% | 85.6% | 86.1% | 93.4% | 86.7% | 100% | 92.6% | 53.5% | 50.2% | 71.8% | 92.6% | 76.7% | 94.6% | 91.2% | 95.6% | 70.7% |
| CC(C)=CC/C=C(/C)[C@H]1CC[C@]2(C)[C@@H]1CC[C@@H]1[C@@]3(C)CC/C(=N/O)C(C)(C)[C@@H]3CC[C@]12C | 73.7% [100 µM] | 33.9% [100 µM] | 81% [100 µM] | 50.5% [100 µM] | 61.3% [100 µM] | 72% [100 µM] | 64.2% [100 µM] | 64% [100 µM] | 59.5% [100 µM] | 61.1% [100 µM] | 57.2% [100 µM] | 23.2% [100 µM] | 69.4% [100 µM] | 67.3% [100 µM] | 50.9% [100 µM] | 29.4% [100 µM] | 18.2% [100 µM] | 43.1% [100 µM] | 59.6% [100 µM] |
